# According to PubChem BioAssay (NCATS):
# Inconclusive results are not listed. Entries that show only a call come without a potency. Active and inactive are the calls of the source. The call rests on the fitted dose curve.
# Tests used:
# [1] = Primary qHTS for Huh7 cytotoxicity: counterscreen for inhibitors of MERS-S pseudotyped particle cell entry (AID 1479147)
# [2] = Primary qHTS for inhibitors of MERS-S pseudo-typed particle cell entry (AID 1479149); further: nearly all actives have a fitted effect of over 60% in size; further: potency means the concentration at half of the fitted maximal effect
# [3] = Primary qHTS for Vero E6 cytotoxicity: counterscreen for inhibitors of SARS-S pseudo-typed particle cell entry (AID 1479150)
# [4] = Confirmatory qHTS for VERO E6 Cytotoxicity Assay: Counterscreen for SARS-CoV-2 CPE Assay (AID 1508605); further: nearly all actives have a fitted effect of over 60% in size; further: potency means the concentration at half of the fitted maximal effect
# [5] = Confirmatory qHTS for activators (rescue) of SARS-CoV-2 Cytopathic Effect (CPE) (AID 1508606); settings: Vero E6 SARS-CoV-2 CPE rescue, viability luminescence; further: potency means the concentration at half of the fitted maximal effect; nearly all actives have a fitted effect of over 70% in size
structure (smiles),measurement,setting,value
CC(C)CN(C[C@@H](OP(=O)(O)O)[C@H](Cc1ccccc1)NC(=O)O[C@H]1CCOC1)S(=O)(=O)c1ccc(N)cc1,Potency,[1],inactive
same,Potency,[2],inactive
same,Potency,[3],inactive
CC(N=C(NC#N)Nc1ccncc1)C(C)(C)C (centres undefined),Potency,[1],inactive
same,Potency,[2],inactive
same,Potency,[3],inactive
c1ccc2c(c1)CCCC2C1=NCCN1 (centres undefined),Potency,[1],inactive
same,Potency,[2],inactive
same,Potency,[3],inactive
O=C(O[C@H]1CN2CCC1CC2)N1CCc2ccccc2[C@@H]1c1ccccc1,Potency,[1],inactive
same,Potency,[3],inactive
CN1[C@@H]2CC[C@H]1CC(OC(c1ccccc1)c1ccccc1)C2 (some centres undefined),Potency,[1],inactive
same,Potency,[2],14.1 µM (active)
same,Potency,[3],inactive
same,Potency,[4],inactive
CN(c1nccc(=O)[nH]1)C1CCN(c2nc3ccccc3n2Cc2ccc(F)cc2)CC1,Potency,[1],inactive
same,Potency,[3],inactive
CNCCCCOc1ccccc1Cc1ccccc1,Potency,[3],inactive
same,Potency,[4],inactive
C[n+]1c2cc(N)ccc2cc2ccc(N)cc21 (tested in a mixture with another compound),Potency,[2],7.94 µM (active)
CN(C)c1ccc2nc3ccc(=[N+](C)C)cc-3sc2c1,Potency,[2],7.08 µM (active)
CN(C)CCOc1ccc(/C(=C(/CCCl)c2ccccc2)c2ccccc2)cc1,Potency,[1],inactive
same,Potency,[3],inactive
COc1cc(C)nc(-n2nc(C)cc2OC)n1,Potency,[1],inactive
same,Potency,[3],inactive
CC(=O)OCC(=O)[C@H]1CC[C@H]2[C@@H]3CCC4=CC(=O)CC[C@]4(C)[C@H]3CC[C@]12C,Potency,[1],inactive
same,Potency,[3],inactive
CNCCC=C1c2ccccc2CCc2ccccc21,Potency,[3],inactive
same,Potency,[4],inactive
CN1CCN(CCC=C2c3ccccc3Sc3ccc(S(=O)(=O)N(C)C)cc32)CC1,Potency,[2],inactive
same,Potency,[4],11.2 µM (active)
COc1cc(C)c(Cc2cnc(N)nc2N)cc1OC,Potency,[1],inactive
same,Potency,[3],inactive
CC(=O)[C@H]1CC[C@H]2[C@@H]3C=CC4=CC(=O)CC[C@@]4(C)[C@@H]3CC[C@]12C,Potency,[1],inactive
same,Potency,[3],inactive
OCCN1CCN(CC/C=C2/c3ccccc3Sc3ccc(C(F)(F)F)cc32)CC1,Potency,[3],inactive
Oc1ccc(Cl)c2cccnc12,Potency,[2],inactive
same,Potency,[3],inactive
NC(N)=NS(=O)(=O)c1ccc(N)cc1,Potency,[1],inactive
same,Potency,[3],inactive
Cc1cc(C(C#N)c2ccc(Cl)cc2)c(Cl)cc1NC(=O)c1cc(I)cc(I)c1O (centres undefined),Potency,[2],20 µM (active)
CCOC(=O)C1=C(COCCN)NC(C)=C(C(=O)OC)C1c1ccccc1Cl (centres undefined),Potency,[1],inactive
same,Potency,[2],inactive
same,Potency,[3],inactive
same,Potency,[4],inactive
CCN(CC)CC#CCOC(=O)C(O)(c1ccccc1)C1CCCCC1 (centres undefined),Potency,[1],inactive
same,Potency,[3],inactive
CCOc1ccc2nc3cc(N)ccc3c(N)c2c1,Potency,[1],inactive
same,Potency,[3],inactive
O=C(OCc1ccccc1)c1ccccc1,Potency,[1],inactive
same,Potency,[3],inactive
O=c1[nH]c(=O)n([C@H]2C[C@H](O)[C@@H](CO)O2)cc1F,Potency,[2],inactive
same,Potency,[3],inactive
CC(=O)N1CCN(c2ccc(OC[C@H]3CO[C@](Cn4ccnc4)(c4ccc(Cl)cc4Cl)O3)cc2)CC1,Potency,[2],7.94 µM (active)
Cc1ccc(Nc2nccc(N(C)c3ccc4c(C)n(C)nc4c3)n2)cc1S(N)(=O)=O,Potency,[1],inactive
same,Potency,[3],inactive
CNCCCC12CCC(c3ccccc31)c1ccccc12,Potency,[1],inactive
same,Potency,[3],inactive
same,Potency,[4],inactive
O=c1[nH]c(=O)n([C@H]2C[C@H](O)[C@@H](CO)O2)cc1Br,Potency,[1],inactive
same,Potency,[3],inactive
Nc1ncn([C@H]2C[C@H](O)[C@@H](CO)O2)c(=O)n1,Potency,[1],inactive
same,Potency,[3],inactive
CC(C)(C)CC(C)(C)c1ccc(OCCOCC[N+](C)(C)Cc2ccccc2)cc1,Potency,[1],inactive
same,Potency,[3],inactive
C=CCN1C[C@H](C(=O)N(CCCN(C)C)C(=O)NCC)C[C@@H]2c3cccc4[nH]cc(c34)C[C@H]21,Potency,[1],inactive
same,Potency,[3],inactive
CN1CCN(C(c2ccccc2)c2ccc(Cl)cc2)CC1 (centres undefined),Potency,[1],inactive
same,Potency,[3],inactive
same,Potency,[4],inactive
CC(=O)[C@H]1CC[C@H]2[C@@H]3C[C@H](C)C4=CC(=O)CC[C@]4(C)[C@H]3[C@@H](O)C[C@]12C,Potency,[1],inactive
same,Potency,[2],inactive
same,Potency,[3],inactive
CC(=O)O[C@]1(C(C)=O)CC[C@H]2[C@@H]3C[C@H](C)C4=CC(=O)CC[C@]4(C)[C@H]3CC[C@@]21C,Potency,[1],inactive
same,Potency,[3],inactive
C#CCC(Cc1cnc2nc(N)nc(N)c2n1)c1ccc(C(=O)N[C@@H](CCC(=O)O)C(=O)O)cc1 (some centres undefined),Potency,[2],inactive
CCN(CC)C(C)CN1c2ccccc2Sc2ccccc21 (centres undefined),Potency,[1],inactive
same,Potency,[3],inactive
CC(=O)S[C@@H]1CC2=CC(=O)CC[C@]2(C)[C@H]2CC[C@@]3(C)[C@@H](CC[C@@]34CCC(=O)O4)[C@H]12,Potency,[2],inactive
same,Potency,[3],inactive
COc1ccc(-c2ccc3cc(C(=O)O)ccc3c2)cc1C12CC3CC(CC(C3)C1)C2,Potency,[1],inactive
same,Potency,[3],inactive
C[N+]1(C)[C@@H]2CC(OC(=O)[C@H](CO)c3ccccc3)C[C@H]1[C@@H]1O[C@@H]12 (some centres undefined),Potency,[1],inactive
same,Potency,[2],inactive
same,Potency,[3],inactive
N#Cc1ccc2c(c1)N(CCCN1CCC(O)CC1)c1ccccc1S2,Potency,[1],inactive
same,Potency,[3],inactive
same,Potency,[4],inactive
same,Potency,[5],11.2 µM (active)
